# Results taken from PubChem BioAssay (NCI).
# This is part of a sample that, as a whole, favours compounds with a hit. Of some 83,000 tested, about 20% had one in any assay.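 How to read the values: 0–100, growth inhibition (40 = 60% inhibited); 0, no net growth; -100 to 0, cell death (-40 = 40% of starting cells died; -100 = all dead).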 Unmarked numbers belong to inactive results. Activity calls are given as the source filed them. How the source made its calls: active means growth percent below 10; inactive means the rest.
# Tested on: HL-60(TB) leukemia
# Assay: NCI-60 one-dose screen, 48 h (100 = growth as untreated, 0 = no growth, -100 = all killed)
# Conditions: 10 µM unless noted
row,Structure (SMILES),growth
1,Cc1ccc(C)c2c1C(O)(C#Cc1ccccc1)c1ccccc1C2(O)C#Cc1ccccc1 (stereo not given),35.6%
2,COC(=O)c1ccc2c(c1)nc(-c1ccc(Cl)cc1)n2-c1cc(C(C)(C)C)[nH]n1,14.9%
3,O=C1OCC2=C1C(c1cccc([N+](=O)[O-])c1)c1cc3c(cc1N2CCO)CCC3 (stereo not given),-26.9% (active)
4,Cc1c(Cl)cccc1C(=O)Nc1nc2c(s1)CN(C(=O)Nc1cccc(C(F)(F)F)c1)CC2,6.4% (active)
5,Cc1ccc(S(=O)(=O)NCC[C@@H]2C[C@H]2c2cc3ccccc3s2)cc1,112%
6,Nc1c(C(=O)Nc2cccc(Cl)c2)sc2nc3c(cc12)CCCC3,78.8%
7,O=C(/C=C/c1ccc(C(F)(F)F)cc1)Nc1ccc(C=C2c3ccccc3C(=O)c3ccccc32)cc1,11.2%
8,CN1C/C=C\CCOc2cccc(c2)-c2ccnc(n2)Nc2cccc(c2)C1,-51.9% (active)
9,CC(=O)O[C@H]1CC[C@]2(C)[C@H]3C(=O)C=C4[C@@H]5C[C@](C)(C(=O)N6CCCNCC6)CC[C@]5(C)CC[C@@]4(C)[C@]3(C)CC[C@H]2C1(C)C,-61.9% (active)
10,COc1ccc(/C=c2\sc3n(c2=O)NC2C(N=3)N(C)C(=O)N2C)cc1 (stereo not given),98.4%
11,O=c1nc(NO)[nH]c(=O)n1Cc1ccc(F)cc1,103%
12,COc1ccc(/C=N\NC(=O)c2ccncc2)cc1O,97.9%
13,COc1ccc(-n2nc(C(=O)NCC(=O)Nc3nc4cc(OC)ccc4s3)c3ccccc3c2=O)cc1,61.7%
14,O=C(/C=C/CN1CCOCC1)Nc1cc2c(Nc3cccc(Cl)c3F)ncnc2cc1OCCOC(F)F,89.5%
15,Nc1ccc(S(=O)(=O)Nc2cc(F)cc(F)c2)cc1,73%
16,NCCCNc1nc2ccccc2c2c(=O)c3cc(F)ccc3sc12,-28.1% (active)
17,COc1ccc(/C=C(\C(=O)NCc2cccnc2)S(=O)(=O)c2ccccc2)cc1OC,33%
18,COc1cc(C2c3cc4c(cc3C(OC(=O)C[n+]3ccccc3)C3COC(=O)C23)OCO4)cc(OC)c1OC (stereo not given),-32.5% (active)
19,CC(C)N1C(=O)/C(=c2\sc3n(c2=O)C2C(NN=3)N(C)C(=O)N2C)c2ccccc21 (stereo not given),25.8%
20,Cn1c(NCCc2ccc(O)c(O)c2)nc2c1c(=O)n(Cc1ccc(Br)cc1)c(=O)n2C,2.61% (active)

row,Structure (SMILES),growth
1,O=C1C=CC2(NN=C(c3ccccc3)N2c2ccc(Cl)cc2)c2cccc(O)c21 (stereo not given),23.5%
2,CCCCCCCCCCCCCCn1c2ccccc2c2c3c(c4c5cc(OC)ccc5oc4c21)C(=O)NC3=O,115%
3,FC(F)(F)c1ccc(Cn2cc(CSc3nc4ccccc4s3)nn2)cc1,97.9%
4,Cc1cc2cn3c4ccc(O)cc4nc(N)c3c2cc1C,-32.5% (active)
5,Cc1cc(Cl)nc(N2CCN(CCNc3ccnc4cc(Cl)ccc34)CC2)n1,27.8%
6,CC(=O)[C@@]12O[C@](C)(c3ccccc3)O[C@@H]1CC1C3CCC4=CC(=O)CC[C@]4(C)C3CC[C@@]12C (stereo not given in full),0.639% (active)
7,O=C1/C(=C/c2ccccc2)SC(=Nc2ccccc2)N1Nc1ccccc1,-7.82% (active)
8,CN(C)c1ccc(/C=N/NC(=O)c2ccccc2Nc2cccc(C(F)(F)F)c2)cc1,92.1%
9,Clc1ccc(Nc2nnc(CNc3ccccc3)c3ccccc23)cc1,-13.4% (active)
10,CCCCCCNC(=O)Oc1ccc(/C(=C(/C)Cc2ccc(OC)cc2)c2ccc(OCCN3CCCCC3)cc2)cc1,57.9%
11,CC[C@H]1CCC/C=C/[C@@H]2C[C@H](O)C[C@H]2[C@H](O)/C=C/C(=O)O1,-0.414% (active)
12,COc1ccc(-c2nn(-c3cccc(NC(=O)c4cccc(C(F)(F)F)c4)c3)cc2-c2ccncc2)cc1Cl,4.23% (active)
13,CCOC(=O)c1cc(C(=O)c2cc(OC)c(OC)c(OC)c2)n2ccccc12,-24.6% (active)
14,CCOC(=O)/C(=C\c1ccc(-c2ccccc2)cc1)C(C)=O,93.7%
15,CC1Cc2c(N(C)C)ncnc2N(C)c2ccc(Cl)cc21 (stereo not given),-7.29% (active)
16,O=[N+]([O-])c1ccccc1NCSc1ccc(Cl)cc1,65.7%
17,O=C1c2ccccc2C(=O)N1CCCCNc1ccccc1,5.16% (active)
18,O=c1[nH]c2cc(Cl)c(Cl)cc2n2cc3ncccc3c12,65.5%
19,COc1cc(OC)c(C(=O)/C=C/c2cc3c(cc2OCc2ccccc2)OC(C)(C)CC3)cc1CC=C(C)C,-28.5% (active)
20,O=C(Nc1ccc([N+](=O)[O-])cc1)C(=O)Nc1ccc([N+](=O)[O-])cc1,118%
